IL2 activator – activates IL-2 in a cell-based reporter assay; activation, % (series mostly up to about 46 µM); IL-2 activation reporter assay, cell-based qHTS; stimulated with anti-CD3/CD4/CD28 beads; in transgenic mouse T cells; actives 0.065% (n = 360,000); AID 652025; in the data active = activation above about 50%; inconclusive = mostly about 30% to 49%; note: 0% is about no effect
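Unstimulated transgenic mouse T cells; 60-min compound exposure; bead-based TCR/CD4/CD28 stimulation; 18 h culture, 37 degrees C; dual fluorescence (EGFP, DsRed) plate cytometry.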
Tb PFK inh-1 – blocks T. brucei phosphofructokinase | actives 0.17% (n = 330,000) | Potency, µM (doses to about 57.5 µM), for the others: at the top dose activity, negative = inhibition, usual class: inhibitors | O15648 | AID 485367 | T. brucei PFK, ADP-Glo luminescence;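 note: potency is the fitted concentration of half-maximal effect; 0% = uninhibited 1x PFK enzyme wells and -100% = no-enzyme wells; nearly all actives have a fitted effect of over 60% in size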
Target sequence (O15648 whole entry, looked up): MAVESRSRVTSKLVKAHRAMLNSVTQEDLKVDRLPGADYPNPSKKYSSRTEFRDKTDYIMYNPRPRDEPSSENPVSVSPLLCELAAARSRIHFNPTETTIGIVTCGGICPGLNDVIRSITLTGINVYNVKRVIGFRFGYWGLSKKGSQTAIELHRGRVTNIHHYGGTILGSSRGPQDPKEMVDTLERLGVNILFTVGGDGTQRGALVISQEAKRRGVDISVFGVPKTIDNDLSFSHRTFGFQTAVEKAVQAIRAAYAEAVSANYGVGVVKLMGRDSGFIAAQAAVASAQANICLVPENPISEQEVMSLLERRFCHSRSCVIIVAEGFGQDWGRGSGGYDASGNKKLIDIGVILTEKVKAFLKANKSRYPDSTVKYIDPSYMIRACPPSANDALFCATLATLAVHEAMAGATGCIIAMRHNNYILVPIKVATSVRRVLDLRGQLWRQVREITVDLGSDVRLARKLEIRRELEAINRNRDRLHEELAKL
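ADP-Glo luminescence quantified ADP after 45 min at room temperature, with 1.25 nM T. brucei PFK, 0.1 mM ATP and 0.5 mM fructose-6-phosphate in pH 8.0 TEA buffer. qHTS titrations up to 57 µM; curves classified by quality.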
AT treatment – potential ataxia-telangiectasia treatments restoring KAP-1 phosphorylation; F2112 A-T fibroblasts, KAP-1 phosphorylation AlphaLISA; neocarzinostatin DNA damage 30 min before lysis; Potency, µM (titrated, usually from 57.5 µM), for the others: at the highest dose activation, most hits filed as activators; actives 0.19% (n = 320,000); note: potency is the fitted concentration of half-maximal effect; % of control where 0% means no effect; nearly all actives have a fitted effect of over 45% in size
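ATM-like activity read as KAP-1 phosphorylation via AlphaLISA donor/acceptor antibody pairs after lysis and 6 hr at 25C. Cells were ATM-null patient fibroblasts (F2112, hTERT), dosed 60 min, then exposed to the DSB inducer NCS for 30 min.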
a7 integrin act – activators of alpha7 integrin expression for muscular dystrophy; alpha7betagal myoblasts, beta-gal FDG fluorescence, 48 h; Potency, µM (highest dose often 38.3 µM), for the others: at the top dose activation, actives largely listed as activators; actives 0.064% (n = 350,000); AID 624291;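 note: potency is the fitted concentration of half-maximal effect; 100% = response of the positive control SU9516; nearly all actives have a fitted effect of over 60% in size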
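alpha7betagal+/- myoblasts (passage 13, 250/well) treated 48 h at 37C with compounds at 1:260 dilution of DMSO stock. Lysed, then beta-galactosidase activity read as FDG fluorescence (ex 480/em 540) after 30 min, with pre-read for autofluorescence.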
PKM2 activator – PKM2 (human) enzyme activation; actives 0.34% (n = 260,000); P14618; purified PKM2, Kinase-Glo ATP luminescence, activation; response scale: 0% is enzyme alone, no compound; AID 1631; Potency, µM (highest dose often 57.5 µM), for the others: at the highest dose activation, actives largely listed as activators; note: potency is the fitted concentration of half-maximal effect; % is set by controls: 0 for no effect and ±100 for the full control effect; nearly all actives have a fitted effect of over 55% in size
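ATP formation by purified human PK-M2, quantified via coupled luciferase luminescence after 1 h at room temperature with 0.1 mM ADP and 0.5 mM PEP final.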
TCR activator – T cell receptor activation. 330,000 tested, under 10 active. AID 504894. primary human leukocytes, anti-CD3, IL-2 HTRF, 48 h. Potency, µM (series often up to 9.22 µM), for the others: at the top dose activation of IL-2 secretion, usual class: activators; note: % of control where 0% means no effect
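Using a-CD3 beads without co-stimulation, primary human leukocytes were exposed to compounds for 48 hr. An HTRF IL-2 kit measured the cytokine, with europium-to-d2 energy transfer producing emission at 665nm upon 320nm excitation.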
Tb PFK KinaseGlo – inhibits T. brucei PFK measured by ATP depletion; shares compounds with Tb PFK inh-1; Tb PFK enzyme, ATP depletion, Kinase-Glo Plus luminescence; Potency, µM (series often up to 57.5 µM), for inactives: at the top dose inhibition; actives 47% (n = 1,100); calls by dose curve; note: potency is the fitted concentration of half-maximal effect; nearly all actives have a fitted effect of over 60% in size
Tb PFK inh-2 – T. brucei PFK enzyme inhibition, hit validation; shares compounds with Tb PFK inh-1; purified T. brucei PFK, ADP-Glo luminescence, 45 min; Potency, µM (titrated, usually from 57.5 µM), for inactives: top-dose activity change, negative = inhibition, hits mostly inhibitors; actives 41% (n = 1,100); AID 504637;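 note: potency is the fitted concentration of half-maximal effect; plate controls were full PFK enzyme control for no effect and no enzyme control for full effect; nearly all actives have a fitted effect of over 60% in size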
* marks the source's active call; other numbers are inactive results; [ ] = another dose, or the depositor's remark. Shown are actives, neighbours in structure and some others; about 0.69% of the full set was active somewhere. Unless noted, calls come from the whole dose curve; as a rule, active = well fitted curve in the direction sought with a large enough effect; inconclusive = small, poorly fitted or top-dose-only effect, or another doubt; inactive = no such curve, though single readings can be large; an effect the other way counts as inactive or inconclusive.

`CCOc1ccc(C(C)=O)cc1N1C(=O)C2C3C=CC(O3)C2C1=O` (stereo unspecified) gave IL2 activator -3.8, Tb PFK inh-1 inconclusive, AT treatment -1.4%, a7 integrin act -64.5%, PKM2 activator 1.6%, TCR activator 0.3%, Tb PFK KinaseGlo -20.1% and Tb PFK inh-2 inconclusive.
For COC(=O)C1=C(c2ccc(F)cc2OCc2ccccc2)C[C@@H]2CC[C@H]1N2C(=O)NCc1cccc(C(F)(F)F)c1 the results were IL2 activator -0.1, Tb PFK inh-1 -3.3%, AT treatment 5.7%, a7 integrin act -11.6% and TCR activator 3.7%.
Cc1ccc(O)c(NC2=C(Cl)C(=O)N(Cc3ccccc3)C2=O)c1 was read as IL2 activator -1.7, Tb PFK inh-1 23.9µM*, AT treatment -1.7%, a7 integrin act 22.8%, PKM2 activator 8.91µM*, TCR activator 1.9%, Tb PFK KinaseGlo 10.7µM* and Tb PFK inh-2 19µM*.
For O=C(CSc1nnc(Cc2ccc(Cl)cc2)o1)Nc1ccccc1 the results were IL2 activator 0.2, Tb PFK inh-1 inconclusive, AT treatment 4.7%, a7 integrin act 27.7%, PKM2 activator 1.1%, TCR activator 2.6%, Tb PFK KinaseGlo inconclusive and Tb PFK inh-2 inconclusive.
Screening Cc1ccccc1NC(=O)N1Cc2ccccc2-n2nncc2C1 returned IL2 activator -2.2 and a7 integrin act 2.5%.
Screening Cc1ccc(/C=C2/NC(=O)N(Cc3ccc(Br)cc3)C2=O)o1 returned IL2 activator -0.5, Tb PFK inh-1 15.1µM*, AT treatment -4.0%, a7 integrin act 7.5%, PKM2 activator 1.58µM*, TCR activator 0.6%[46.1 µM], Tb PFK KinaseGlo inconclusive and Tb PFK inh-2 inconclusive.
`COc1cc(C(=O)N/N=C/c2ccc(OC(=O)N3CCOCC3)cc2)cc(OC)c1OC` gave IL2 activator -0.7, Tb PFK inh-1 -1.3%, AT treatment -3.4%, a7 integrin act inconclusive, PKM2 activator -7.0% and TCR activator 3.8%[46.1 µM].
Screening CC/C(=N\NC(=O)c1ccccc1)c1c(O)n(C2CCCCC2)c(=O)[nH]c1=O returned IL2 activator 0.8, Tb PFK inh-1 1.7%, AT treatment 0.7%, a7 integrin act 16.1%, PKM2 activator 5.1%[0.46 µM] and TCR activator -10.7%.
`COc1ccc(-n2nnnc2C(CCSC)N2CCC(n3c(=O)[nH]c4ccccc43)CC2)cc1` (stereo unspecified) gave IL2 activator 0.3.
Screening CCOC(=O)C1CCCN(C(=O)Cn2sc3nc(C)cc(C)c3c2=O)C1 (stereo unspecified) returned IL2 activator -4.9, Tb PFK inh-1 1.51µM*, AT treatment 0.1%, a7 integrin act -49.5%, PKM2 activator 2.3%, TCR activator -4.0%, Tb PFK KinaseGlo inconclusive and Tb PFK inh-2 3.79µM*.
Cc1c(Br)c([N+](=O)[O-])nn1CC(=O)Nc1ccc(C(N)=O)cc1 was read as IL2 activator 1.3, Tb PFK inh-1 19µM*, AT treatment -4.2%, a7 integrin act 1.4%, PKM2 activator 1.2%, TCR activator -4.2%, Tb PFK KinaseGlo 13.5µM* and Tb PFK inh-2 26.9µM*.
O=[N+]([O-])c1ccc(Cc2ccncc2)cc1 was read as IL2 activator -4.1, Tb PFK inh-1 inconclusive, AT treatment 8.3%, a7 integrin act 18.7%, PKM2 activator 0.5%, TCR activator -6.8%, Tb PFK KinaseGlo inconclusive and Tb PFK inh-2 30.1µM*.
`CC1(C)CC(=O)C(C(C2=C(O)CC(C)(C)CC2=O)c2cccs2)C(=O)C1` (stereo unspecified) gave IL2 activator -4.0, Tb PFK inh-1 inconclusive, AT treatment 8.1%, a7 integrin act 23.8%, PKM2 activator inconclusive, TCR activator 4.2%, Tb PFK KinaseGlo 28.5% and Tb PFK inh-2 inconclusive.
For CN(C)CCN(C(=O)COc1ccc(Cl)cc1)c1nc2cc3c(cc2s1)OCO3 the results were IL2 activator -3.3, Tb PFK inh-1 -0.4%, AT treatment -5.0%, a7 integrin act -43.9% and TCR activator 5.6%.
For COc1cccc(NP2(=O)OCC(C)([N+](=O)[O-])CO2)c1 (stereo unspecified) the results were IL2 activator -1.5, a7 integrin act 14.2% and TCR activator -30.3%.
Screening O=c1c2cc([N+](=O)[O-])ccc2nc(CN2CCOCC2)n1-c1ccccc1F returned Tb PFK inh-1 5.4%, AT treatment 6.1% and PKM2 activator inconclusive.
`O=C(NN=Cc1ccc(N(CCCl)CCCl)cc1)C(=O)c1c[nH]c2ccccc12` gave IL2 activator -0.5, a7 integrin act -23.0% and TCR activator 3.0%.
Cc1cccc(NC(=S)NC2CC3CCC(C2)N3Cc2ccco2)c1 (stereo unspecified) was read as IL2 activator -2.6, Tb PFK inh-1 -1.4%, AT treatment 2.0%, a7 integrin act -47.5%, PKM2 activator -5.8% and TCR activator -5.8%.
For CC(CS(=O)(=O)c1ccc2c(c1)NC(=O)CS2)C(=O)N1CCN(c2cccc(Cl)c2)CC1 (stereo unspecified) the results were IL2 activator -3.3, Tb PFK inh-1 15.1µM*, AT treatment -2.2%, a7 integrin act -8.7%, TCR activator -0.5%, Tb PFK KinaseGlo 21.3µM* and Tb PFK inh-2 12µM*.
For Cc1cc(NS(=O)(=O)c2ccc(NC(=O)COc3ccc(Cl)c(C)c3)cc2)no1 the results were IL2 activator 0.5, Tb PFK inh-1 12µM*, AT treatment 0.3%, a7 integrin act 0.7%, PKM2 activator -0.3%, TCR activator -1.5%, Tb PFK KinaseGlo 5.36µM* and Tb PFK inh-2 13.5µM*.
Screening CC(C)C(=O)Nc1ccc(C(=O)NCc2cccnc2)cc1 returned IL2 activator 0.3, Tb PFK inh-1 -1.7%, AT treatment 3.4%, a7 integrin act -43.9%, PKM2 activator 1.4% and TCR activator -1.4%[46.1 µM].
CCOc1cccc(CNCCc2c(C)[nH]c3ccc(OC(F)(F)F)cc23)c1O was read as IL2 activator -3.7, Tb PFK inh-1 -2.3%, AT treatment -7.1%, a7 integrin act -9.1% and TCR activator -4.2%.
Screening O=C(CCN1CC1)OCCOC(=O)CCN1CC1 returned IL2 activator -0.9, a7 integrin act -29.5% and TCR activator -0.6%.
